mHTT-CaM PPI inh = mutant huntingtin-calmodulin interaction inhibitors – biochemical, AlphaScreen, primary screen. AlphaScreen His-mHTT/GST-CaM binding, luminescence. 3.6% of 190,000 active. inhibition, % at 15 µM. P42858. AID 1671202, 2021
Pf apPOL block = Pf-apPOL inhibitors, biochemical, fluorescence | inhibition, % at 10 µM | 0.25% of 210,000 active | AID 1794808, 2022 | Recombinant Pf-apPOL, molecular beacon fluorescence, 1.5 h
Large screens that a line does not name were inactive. The list is not random: actives were taken first. Their share in the collection is about 3.5%. No stated cut-off is given here; in the data, active means inhibition above about 50%; inactive means the rest.

Cn1ccc(-c2ccnc(NN)n2)n1	mHTT-CaM PPI inh 99 (no result: Pf apPOL block)
O=C(N/C(=C/c1ccc2c(c1)OCO2)C(=O)N1CCOCC1)c1ccc(Br)cc1	none
Cc1ccccc1OCC(=O)NCCN1CCN(S(C)(=O)=O)CC1	none
O=C1C(=O)N(CSc2nnc(-c3ccco3)o2)c2ccccc21	none
Cc1[nH]n(-c2ccccc2)c(=O)c1C=Nc1cc(Br)ccc1O	mHTT-CaM PPI inh 89.0
O=C(Nc1nnc(C2CC(=O)N(c3ccccc3)C2)o1)c1cccs1 (stereo unspecified)	mHTT-CaM PPI inh 56
Cc1ccc(-c2nc3cc(C)ccn3c2NC(=O)C(Cl)Cl)cc1	mHTT-CaM PPI inh 56.6
COc1ccc(-n2nc(C(=O)N3CCC(C)CC3)c3ccccc3c2=O)c(OC)c1	Pf apPOL block 51
COc1cccc(CN2CCc3nc(N4CCOCC4)ncc3C2)c1	none
O=C(NCCCN1CCCc2ccccc21)C1CCc2nc(N3CCCCC3)ncc2C1 (stereo unspecified)	mHTT-CaM PPI inh 53.9
O=C(NCc1ccc(F)cc1Cl)C1CCCN(c2nccc3sccc23)C1 (stereo unspecified)	none
Cc1cccc(C(=O)N2N=C(C(F)(F)F)CC2(O)c2ccc(Br)cc2)c1 (stereo unspecified)	mHTT-CaM PPI inh 72
O=C(O)c1ccc(CN2CCOCC2)cc1	none
NC(=O)C1CCN(CC(=O)NCCc2ccccc2)CC1	none
O=C1/C(=c2/sc3nc4ccccc4n3c2=O)c2ccccc2N1Cc1ccccc1	none
O=C(NC1CCN(Cc2ccccc2)CC1)c1cccn2c(=O)c3cc(Cl)ccc3nc12	none
Cc1ccc(C)n1-c1ccc(S(N)(=O)=O)cc1	mHTT-CaM PPI inh 75
Cc1ccc2c(c1)N(S(=O)(=O)c1ccc3[nH]c4c(c3c1)CCCC4)CCO2	none
CN(C)CCNC(=O)c1cn2cc(-c3ccc(F)c(Cl)c3)ccc2n1	mHTT-CaM PPI inh 93.3
C=CCOc1ccccc1/C=c1\sc2nc(=O)c(-c3ccccc3)nn2c1=O	none
O=C(CC1(O)C(=O)N(Cc2ccc(Cl)cc2)c2ccccc21)c1ccc([N+](=O)[O-])cc1 (stereo unspecified)	mHTT-CaM PPI inh 86
COc1ccc(-c2cnc3ncnn3c2N2CCCC(C)C2)cc1 (stereo unspecified)	none
CC(C)c1nn(-c2ccc(Cl)c(Cl)c2)c(C(C)C)c1C(=O)N1CCOCC1	mHTT-CaM PPI inh 67
COc1cccc(C(=O)N2CCC(c3nc(C(=O)N(C)C)c(C)o3)CC2)c1	none
c1ccc(-c2nc(COc3cccc4cccnc34)no2)cc1	none
COc1ccc(C(=O)CC2(O)C(=O)N(CCc3ccccc3)c3ccccc32)cc1[N+](=O)[O-] (stereo unspecified)	mHTT-CaM PPI inh 71
O=c1[nH]c2ccccc2nc1CN1CCN(c2cccc(Cl)c2)CC1	none
COc1cccc(C2=NC(C)(C(C)C)NC(c3ccccc3O)C2)c1 (stereo unspecified)	mHTT-CaM PPI inh 70.0
COc1ccc(C2Oc3ccccc3C3=C2C(c2cccs2)n2ncnc2N3)cc1OC (stereo unspecified)	mHTT-CaM PPI inh 56.0
CN1C(=O)c2ccc(-c3nc4ccc(Br)cc4c(=O)o3)cc2C1=O	none
CC(=O)Nc1cc(C(=O)NC(C)C)c2ccc(C)nc2c1	none
COc1ccc(CN2CCc3nc(N4CCN(c5ccccc5)CC4)ncc3C2)cc1	none
COc1cccc(-c2nc(C=Nc3ccc(Cl)c([N+](=O)[O-])c3)c(O)o2)c1	none
O=C(NCC1CCN(c2cc(-c3ccccn3)[nH]n2)CC1)c1ccc2c(c1)OCO2	none
CC(=O)N1CC(C)Oc2ccc(S(=O)(=O)N3CCC(c4ccncc4)CC3)cc21 (stereo unspecified)	none
COc1ccc(C)c2c1NC(c1ccc(Br)cc1)C1CC=CC21 (stereo unspecified)	mHTT-CaM PPI inh 72.0
Cc1ccc(C2=NNC(c3ccc(F)cc3)S2)cc1 (stereo unspecified)	mHTT-CaM PPI inh 62 (no result: Pf apPOL block)
Cc1ccccc1CNC(=O)c1c(C)noc1-c1ccccc1Cl	none
CCCc1[nH]nc(-c2ccccc2)c1NC(=O)C1CC1	none
O=C(O)CCCN1C(=O)CC(N2C(=O)C(=CC=Cc3ccccc3)SC2=S)C1=O (stereo unspecified)	mHTT-CaM PPI inh 54
COc1ccccc1NC(=O)N1CCc2c(c(COCc3cccc(F)c3)nn2C)C1	none
CCCC(=O)N1CCCC1c1nc2cc(-c3ccc(N(C)C)cc3)ccc2o1 (stereo unspecified)	mHTT-CaM PPI inh 86.2
O=C(Cn1c(=O)n(-c2ccc(F)cc2)c2ncccc21)N1CCCCC1	none
CCCn1c(C2CCN(S(=O)(=O)c3ccccc3)C2)nc2cccnc21 (stereo unspecified)	none
Cn1ccc2c(-c3ccc(F)cc3)cc3c(c21)C1CCC3C1 (stereo unspecified)	none
Cc1[nH]nc(SCC(=O)Nc2cccc(Cl)c2)c1[N+](=O)[O-]	none
COCCCNC(=O)c1cc2cc([N+](=O)[O-])ccc2oc1=O	none
COc1cc(/C=C2\C(=O)ON=C2C)ccc1OCc1ccc(F)cc1	mHTT-CaM PPI inh 99
Cc1cccc(NC(=O)CSc2cn(CCNC(=O)c3ccc(F)cc3)c3ccccc23)c1	none
CCN(CC)Cc1c(O)c(CN(CC)CC)c2oc(-c3ccccc3)cc(=O)c2c1O	mHTT-CaM PPI inh 100.3
COc1ccc(NC(=O)c2cc3cn(C4CC4)cc3s2)c(C)c1	mHTT-CaM PPI inh 51.7
CC(=O)n1c2c(c3ccccc31)OC(N)=C(C#N)C2c1ccc(F)cc1 (stereo unspecified)	none
Cc1ccc(S(=O)(=O)N2CCc3nc(NC(=O)c4cccc(F)c4)sc3C2)cc1	none
CC1(CNC(=O)c2cc(Cl)ccc2Cl)C2CC3CC(C2)CC1C3 (stereo unspecified)	none
CSc1ncccc1C(=O)N(Cc1cccs1)Cc1cccn1C	none
CCOC(=O)C1CCC(CNC(=O)N2CC(CC)Oc3ccccc32)CC1 (stereo unspecified)	none
O=C1/C(=C/c2ccccc2F)Sc2ccccc21	mHTT-CaM PPI inh 58
CC(C)(C)C(=O)Nc1sc2c(c1C(=O)Nc1ccccn1)CCCC2	none
COc1ccc(-c2ccc(CN3C(C(C)C)C(=O)N(Cc4cn(Cc5ccco5)nn4)CCS3(=O)=O)cc2)cn1 (stereo unspecified)	none
Oc1ccc(F)cc1C1=NNC(c2ccc3c(c2)OCCO3)C1 (stereo unspecified)	none
CC(O)(CNC(=O)C1CCN(S(C)(=O)=O)CC1)c1cccs1 (stereo unspecified)	none
N#CC1=CN(c2ccc3c(c2)CCC3)c2ccccc2S1(=O)=O	none
Cc1nc2c(Br)c3c(c(Br)c2[nH]1)n(C)c(=O)n3C	none
O=C(Cn1cc2c(n1)CCCC2)Nc1c(F)cc(F)cc1Br	none
COc1cc2c(cc1OC)C(COc1ccc(F)cc1)N(C(=O)Cc1ccc(F)cc1)CC2 (stereo unspecified)	mHTT-CaM PPI inh 61.0
CCSc1ccc(C(=O)Nc2cc([N+](=O)[O-])ccc2OC)cc1	none
COc1c(C(C)C)cc(NC(C)=O)cc1C(C)C	none
Cc1ccc(NC(=O)Cn2nc(N(C)C)c3ccccc3c2=O)cc1	none
CC(=O)c1ccc(NC(=O)c2cc3ccccc3o2)cc1	none
Cc1ccc(C2=NN(CCC(=O)NC3CCCCC3)C(=O)CC2)cc1	none
Brc1ccc(/C=N\n2cnnc2)cc1	none (no result: Pf apPOL block)
CC1=NN(c2nc(-c3ccc(C)cc3)cs2)C(=O)/C1=C/c1ccc(N(C)C)cc1	mHTT-CaM PPI inh 56.0
COc1ccc(NC(=O)C(c2cc3c(cc2[N+](=O)[O-])OCO3)N2CCCCC2)cc1 (stereo unspecified)	none
Cc1cccc(-n2cc(C3CCN(C(=O)C4CCCC4)CC3)cn2)c1	none
CC(=O)Nc1ccc(/C=C2\OC(=O)c3c2cc(C)[nH]c3=O)cc1	none
